Measurements as given in PubChem BioAssay AID893 (National Center for Advancing Translational Sciences (NCATS), 2007).
Out of some 75,000 compounds screened, about 5,700 (7.6%) were called active. Inconclusive results (about 7%) are left out. Many of the other results were omitted from the sample, so actives are more common in it than they were. A number with no mark means an inactive call. Calls come from the whole dose curve; as a rule, active = well fitted inhibition curve with a large enough effect; inconclusive = small, poorly fitted or top-dose-only effect; inactive = no such curve, though single readings can be large or run the other way.

target: 3-hydroxyacyl-CoA dehydrogenase type-2 (Homo sapiens) (UniProt Q99714); assay: qHTS Assay for Inhibitors of HSD17B4, hydroxysteroid (17-beta) dehydrogenase 4; settings: recombinant HSD17B10, NADH fluorescence kinetic; series mostly up to 57.1 µM; activity change, negative = inhibition: at the top concentration;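 note: the protocol describes HADH2 (HSD17B10) and not the HSD17B4 of the title; nearly all actives have a fitted effect of over 70% in size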
Method in brief: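 20 nM HADH2, pH 9.0 Tris/Tween; cpd preinc 15 min RT; start w/ 1 mM NAD+ + 90 uM b-hydroxybutyryl-CoA; kinetic fluor ex360/em450 q30s x 4 min; delta last-first.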
% is set by controls: 0 for no effect and ±100 for the full control effect; potency is the fitted concentration of half-maximal effect.

Row | Structure (SMILES) | activity change, negative = inhibition | Potency
1 | Cc1ccc2c(c1)N(CCCC(=O)NCc1cccnc1)C(=O)CO2 | -1.27% | –
2 | CCS(=O)(=O)N1CCCC(C(=O)NCc2ccc(C)cc2)C1 (stereo not drawn) | 3.03% | –
3 | O=C(COC(=O)CCC(=O)c1cccs1)NCc1ccco1 | – | 25.1 µM (active)
4 | OCCCNCc1ccccn1 | -1.43% [at 11.4 µM] | –
5 | C[N+](C)(C)CCCCCNCC12CC3CC(CC(C3)C1)C2 | 3.87% | –
6 | Cc1c(O)cc(O)c2c(=O)c(-c3ccc(O)cc3)coc12 | 1.02% | –
7 | COC(=O)c1cn(CC(=O)NCc2cccs2)c2ccccc12 | -2.79% | –
8 | Cc1cc(N2CCCC2)n2nc(C)c(-c3ccccc3)c2n1 | 1.36% | –
9 | Nc1ncc(-c2cc3ccccc3oc2=O)s1 | -2.43% | –
10 | CCc1c(O)nc(SCC(=O)N2CCCCC2)n(-c2ccccc2C)c1=O | 7.14% | –
11 | C/C(CCN1CCCCc2nc(C)c(C)cc21)=N\O[C@@H](C)c1cn([C@@H]2COC[C@@H]2O)nn1 | 0.914% [at 11.4 µM] | –
12 | O=C(NCc1ccco1)c1nc2ncccn2n1 | 5.09% | –
13 | COCCn1c(=O)[nH]c2cc(C(=O)NCc3cccnc3)ccc2c1=O | – | 31.6 µM (active)
14 | CC(NC(=O)CN1CCN(Cc2ccc(Cl)cc2)C1=O)c1ccc2c(c1)OCCO2 (stereo not drawn) | 4.76% | –
15 | O=C1CCCN1CCCNc1ncnc2c1[nH]c1ccccc12 | – | 31.6 µM (active)
16 | COc1ccc(-c2oc3cc(OC)ccc3c2C(=O)c2ccc(C#N)cc2)cc1 | -2.67% | –
17 | CC(=O)c1c(N2CCOCC2)nc(=S)n(Cc2ccccc2)c1C | 6.31% | –
18 | CCOc1ccc2nc(NC(=O)CSc3nc4c(c(=O)n(C)c(=O)n4C)n3CC)sc2c1 | -2.72% | –
19 | O=C(CCSCCc1ccccn1)Nc1nccs1 | -2.41% | –
20 | C[C@@H]1/C=C\CC(=O)OC[C@H]2O[C@@H](C=C[C@@H]2O)[C@H](C)/C=C\CC(=O)OC[C@H]2O[C@H]1C=C[C@@H]2O | -0.26% [at 11.4 µM] | –
21 | FC(F)(F)c1cc(-c2ccco2)nc(N2CCOCC2)n1 | -6.73% | –
22 | COc1ccc2c3c(c(=O)oc2c1OCC(=O)C(C)(C)C)CCCC3 | – | 25.1 µM (active)
23 | CCCCn1c(CCCNC(=O)CC)nc2ccccc21 | 1.46% | –
24 | O=C(Nc1nc(-c2ccncc2)cs1)C1COc2ccccc2O1 (stereo not drawn) | – | 31.6 µM (active)
25 | COc1ccc2[nH]cc(CCNc3ncnc4ccc(-c5ccc(C(=O)N(C)C)cc5)cc34)c2c1 | 5.12% | –
26 | CCN(Cc1cc2cc(C)ccc2[nH]c1=O)S(=O)(=O)c1ccccc1 | -5.26% | –
27 | COc1ccc(-c2nc(SCC(=O)N3CCOCC3)n[nH]2)cc1 | 7.74% | –

Row | Structure (SMILES) | activity change, negative = inhibition | Potency
28 | CCOC(=O)Cc1csc(NC(=O)Nc2ccccc2)n1 | 5.37% | –
29 | C=CCn1c(C(C)NC(=O)CC)nc2ccccc21 (stereo not drawn) | -4.61% | –
30 | Cc1occc1C(=O)Nc1cccc(Cn2cccn2)c1 | 6.22% | –
31 | COc1ccc(Cl)cc1NC(=O)c1oc(C)nc1C | -17.1% | –
32 | FC(F)(F)c1cc(-c2cccs2)nc(NCc2ccco2)n1 | – | 31.6 µM (active)
33 | CNC(=O)c1c(NC(=O)c2ccc(S(=O)(=O)N3CCOCC3)cc2)sc2c1CCC2 | -4.1% | –
34 | COC(=O)[C@H](C)[C@H]1C[C@]1(C)[C@H](NC(=O)OCc1ccccc1)c1ccccc1 | -4.85% | –
35 | CCOC(=O)c1cc2n(c1C)-c1ccccc1C2=O | 3.78% | –
36 | O=C(c1cnccn1)N1CCC[C@@]2(CCN(Cc3ccncc3)C2)C1 | -0.839% | –
37 | CCOC(=O)C1=C(C)NC(=O)N(C(C)=O)C1c1ccc(Cl)cc1 (stereo not drawn) | -3.44% | –
38 | Cc1ccc(F)cc1NC(=O)c1cccc(N(C)C)c1 | 0.0915% | –
39 | CCCCN(C)C(=O)C1CCN(Cc2ccccn2)CC1 | 5.92% | –
40 | Cc1cccc(NC(=O)CSC(N)=O)c1C | – | 31.6 µM (active)
41 | CC1CCN(c2nc3c(c(=O)[nH]c(=O)n3C)n2CCCc2ccccc2)CC1 | 8.8% | –
42 | CCCCCCN(C(=O)CCCCCN1C(=O)NC(c2ccc(C(F)(F)F)cc2)C(C(=O)OCc2ccccc2)=C1C)C(C(=O)NCCCC)c1ccc(OCC(=O)OC)c(C(=O)OC)c1 (stereo not drawn) | -15.2% | –
43 | C=CCOC(=O)c1ccccc1C(=O)OCC=C | 1.8% | –
44 | CSc1nnc(-c2ccncc2)n1CCCN1CCCC1=O | -3.99% | –
45 | Nc1ccc(-c2nnc(-c3ccc(-c4ccccc4)cc3)o2)cc1 | – | 5.01 µM (active)
46 | c1ccc(-n2nnnc2N2CCOCC2)cc1 | 5.21% | –
47 | COC(=O)CC1C(C)(C)C(OC(C)=O)C2CC3=C4CC(=O)OC(c5ccoc5)[C@]4(C)CCC3[C@@]1(C)C2=O (stereo partly drawn) | -4.16% | –
48 | CC(=O)c1cc2c(cc1N)OCO2 | 3.78% | –
49 | COc1cc(C2C(C(=O)Nc3ccccc3OC)=C(C)Nc3ncnn32)ccc1O (stereo not drawn) | 4.6% | –
50 | Cn1c(=O)n(C)c2cc(CNc3ccc(N4CCOCC4)c(C(=O)O)c3)ccc21 | – | 25.1 µM (active)
51 | O=C(c1ccccc1)N1CCN(C(=O)N2CCCCC2)CC1 | 3.89% | –
52 | COC(=O)C1=C(C)N(C)C(C)=C(C(=O)OC)C1c1cccc(Br)c1 | -5.98% | –
53 | CCOC(=O)c1cnc(-n2nc(C)cc2C)nc1-n1nc(C)cc1C | -10.5% | –
